The campaign covered roughly 390,000 compounds. About 610 (0.16%) were called active. A call without a number means that no potency is given here. About 4% were inconclusive and are not listed. Calls come from the whole dose curve; as a rule, active = well fitted inhibition curve with a large enough effect; inconclusive = small, poorly fitted or top-dose-only effect, or effect the other way, or another doubt; inactive = no such curve, though single readings can be large or run the other way. The sample as a whole holds a higher share of actives than the screen did.
Test: Nrf2 qHTS screen for inhibitors: counterscreen for cytotoxicity
Conditions: A549 ARE-Fluc cells, CellTiter-Fluor viability, 18-24 h; series mostly up to 46 µM
Text: NIH Molecular Libraries Probe Production Network [MLPCN]
NIH Chemical Genomics Center [NCGC]
Assay Provider: Shyam Biswal, Johns Hopkins University
Nrf2 is a transcription factor that maintains cellular redox homoestasis and protects cells from xenobiotics. Nrf2 binds to the antioxidant response element (ARE) to induce gene expression of a broad spectrum of genes that encode for antioxidants. […] Finding a small molecule that act as an inhibitor of Nrf2 function would represent a novel therapeutic target that could lead to improvement in survival of patients undergoing chemo- and/or radio- therapy.
So here we implemented a counterscreen to weed out the cytotoxic compounds.
1. Shibata, T., et al., Genetic Alteration of Keap1 Confers Constitutive Nrf2 Activation and Resistance to Chemotherapy in Gallbladder Cancer. Gastroenterology, 2008.
2. Sjoblom, T., et al., The consensus coding sequences of human breast and colorectal cancers. Science, 2006. 314(5797): p. 268-74.
NCGC Assay Protocol Summary:
A concentration-response assay was performed with A549 ARE_Fluc cells which are suspended in 5% FBS OPTI-MEM. Five uL were dispensed into 1536-well white TC-treated plate using the Kalypsys dispenser to achieve a density of 5000 cells/well in all columns except column 1. The plate is incubated at 37deg C at 5% CO2 for 2 hours before 23 nL of compounds are added with the Kalypsys pin tool equipped with a 1,536-pin array containing 10-nL slotted pins (FP1S10, 0.457-mm diameter, 50.8 mm long; V&P Scientific). The control compounds Budesonide and Staurosporine are both added at a concentration of 2mM and Budesonide is also added as a 1:10 titration, starting at 200uM, to achieve dose-response. After an 18-24 hour incubation at 37deg C at 5% CO2, 5ul of medium is added to column 1. Afterwards 1ul of 5x of CellTiter-Fluor (Promega) is added to every well. The plate is then incubated at 37deg C at 5% CO2 for 30 minutes before they are read on the ViewLux (Perkin Elmer) for a fluorescent read Ex=405(10)/Em=525(10) for a 3 second exposure, 2x binning, and high gain. Then 3 uL of 3x BugLite is dispensed into all wells and the plate is incubated at ambient room temperature for 15 minutes. Afterwards another ViewLux read is performed using the clear filter to get a luminescent read with the settings of 40 second exposure, 2x binning, and high gain. Cytotoxicity is assessed through the first fluorescent read and then biochemical activity against Nrf2 is measured in the luminescent read.
Potency is the fitted concentration of half-maximal effect.

| SMILES | Potency |
| --- | --- |
| Cc1cc2c(s1)c1cnn(Cc3c(F)cccc3Cl)c(=O)c1n2C | inactive |
| O=C(Nc1cccc(S(=O)(=O)Nc2ccc(Cl)cc2)c1)c1ccc2c(c1)OCCO2 | 16.4 µM (active) |
| Cc1ccc(F)c(NC(=O)CCOc2ccccc2C)c1 | inactive |
| CC(=O)NC(c1cccs1)c1cc(Cl)c2cccnc2c1O (centres undefined) | inactive |
| Cc1ccc(NS(=O)(=O)c2ccc(C(=O)NCCCN3CCOCC3)cc2)cc1 | inactive |
| C/C=C/c1ccc(OCCOc2ccc(C=O)cc2OC)c(OC)c1 | inactive |
| NS(=O)(=O)c1ccc2nc(NC(=O)COc3ccccc3)sc2c1 | inactive |
| COC(=O)CCc1ccccc1S(=O)(=O)N(CCC(=O)OC)Cc1ccccc1 | inactive |
| C=C1CCN(Cc2ccc(OC)cc2)S(=O)(=O)c2ccccc21 | inactive |
| O=C(CCC1N=C2c3ccccc3N=C(SCc3ccccc3F)N2C1=O)NCCc1ccccc1 (centres undefined) | inactive |
| O=C(CNC(=O)c1ccccc1)OC(C(=O)Nc1cc([N+](=O)[O-])ccc1F)c1ccccc1 (centres undefined) | inactive |
| COC(=O)c1ccccc1S(=O)(=O)Nc1ccc(OC)cc1 | inactive |
| COc1ccc2c(Sc3ccc(C)cc3)c(C(=O)NC(C)c3ccccc3)[nH]c2c1 (centres undefined) | inactive |
| CCCS(=O)(=O)N1CCC(n2c(C(F)(F)F)nc3cccnc32)CC1 | inactive |
| COc1ccc(C(CCN2CCOCC2)c2c(OC)cc(OC)c3c2OC(=O)CC3c2ccc(OC)cc2)cc1 (centres undefined) | inactive |
| COc1ccc(C2/C=C\CN(Cc3ccco3)C(C)C(=O)N2Cc2ccc(F)cc2)cc1 (centres undefined) | inactive |
| Cc1ccc(NC(=O)c2cc(S(=O)(=O)NCCC3=CCCCC3)ccc2F)cc1C | inactive |
| COc1cc(OC)c2c(c1C(CCN1CCCCC1)c1ccc(N(C)C)cc1)OC(=O)CC2c1ccc(N(C)C)cc1 (centres undefined) | inactive |
| COc1ccc(C2Nc3ccc(NC(=O)COC(C)=O)cc3C(=O)N2Cc2ccccc2)cc1COc1ccc(NC(C)=O)cc1 (centres undefined) | inactive |
| CC[n+]1cc(C)ccc1/C=C/c1ccc(N(C)C)cc1 | 9.2 µM (active) |
| CSc1ncc(Cl)c(C(=O)Nc2ccc(S(=O)(=O)N3CCCC(C)C3)cc2)n1 (centres undefined) | inactive |
| CCOc1ccccc1NC(=O)CN1CCCN(Cc2cccc(Cl)c2)S1(=O)=O | inactive |
| O=[N+]([O-])c1ccc(S(=O)(=O)N2CCN(c3nc(-c4ccccc4)nc4ccccc34)CC2)cc1 | inactive |
| C=C1CCN(C(CC(C)C)C(=O)NCc2cc(OC)c(OC)c(OC)c2)S(=O)(=O)c2ccccc21 (centres undefined) | inactive |

| SMILES | Potency |
| --- | --- |
| Cc1nc(N2CCOCC2)c2c(C(=O)NCc3cccc(Cl)c3)c(C)oc2n1 | inactive |
| O=C(Nc1nc2ccc([N+](=O)[O-])cc2s1)c1ccc(S(=O)(=O)N2CCCc3ccccc32)cc1 | 9.2 µM (active) |
| Cc1c(Cl)cccc1-c1ccc(CNCCCSc2nnnn2C)o1 | inactive |
| CCOC(=O)c1c(C)[nH]c(C)c1S(=O)(=O)N(C)CC(=O)N1CCN(c2ccccc2)CC1 | inactive |
| CC1(C)CCc2cc(S(=O)(=O)N3CCN(c4nc(-c5cccs5)nc5ccccc45)CC3)ccc2O1 | inactive |
| O=C1CSC2(C(=O)N(Cc3ccccc3)c3ccccc32)N1c1cccc(F)c1 (centres undefined) | inactive |
| Cc1ccc(C)c(N2CCN(C(=O)Cn3nc(C)c4sc5ccccc5c4c3=O)CC2)c1 | inactive |
| Cc1ccc(-c2nc3ccccn3c2Nc2ccc(F)cc2)o1 | inactive |
| Cc1ccc(Cn2ncc3c4sc(C)cc4n(C)c3c2=O)c(C)c1 | inactive |
| COc1cc(NC(=O)c2[nH]cnc2C(N)=O)cc(C(=O)Nc2cccc(C(F)(F)F)c2)c1 | 20.6 µM (active) |
| N#CN1CCC(NS(=O)(=O)c2cccc(F)c2)C1 (centres undefined) | inactive |
| CCCN(CCC)C(=O)C1CCCN(c2ncnc3c2nc2n3CCCCC2)C1 (centres undefined) | inactive |
| CCOc1ccc(NC(=O)c2c(NCc3cccc(OC)c3OC)sc3c2CCC3)cc1 | inactive |
| CCN(CC)/[N+]([O-])=N/Oc1cc(O/[N+]([O-])=N/N2CCCC2CO)c([N+](=O)[O-])cc1[N+](=O)[O-] (centres undefined) | inactive |
| COc1ccc(C2Nc3ccccc3C(=O)N2Cc2ccccc2)cc1COc1ccc(C(N)=O)cc1 (centres undefined) | inactive |
| CCc1ccc(NC(=O)N2CCN(C(=O)c3nsc4ccccc34)CC2)cc1 | inactive |
| Cc1ccc(-c2nnc3ccc(SCC(N)=O)nn23)cc1 | inactive |
| O=C(CNC(=O)c1ccc(Cl)cc1Cl)OC(C(=O)Nc1cc(C(F)(F)F)ccc1Cl)c1ccccc1 (centres undefined) | inactive |
| CCCN1CCC(=O)N(C(CSc2ccc(C)cc2)Cc2ccccc2)CC1 (centres undefined) | inactive |
| COc1ccc(-c2ccc(C3C4C=CCCC4(C)C(=O)N3Cc3ccccc3)c(F)c2)cc1OC (centres undefined) | inactive |
| C=CC(=O)Nc1ccc(Nc2ccnc(Nc3ccc(N4CCN(C)CC4)cc3)n2)cc1 | 9.2 µM (active) |
| CNC(=O)[C@]1(C(F)(F)F)C[C@H](CCc2ccccc2)CCCO1 | inactive |
| CCC(C)Nc1oc(-c2ccc(COc3ccc(Cl)cc3)o2)nc1C#N (centres undefined) | inactive |
| Oc1ccc(Br)cc1C1C=C(c2ccc3c(c2)OCO3)NC(c2ccc(Cl)cc2)N1 (centres undefined) | inactive |

| SMILES | Potency |
| --- | --- |
| COc1ccccc1NC(=O)CSC1=Nc2ccccc2C2=NC(CC(=O)NCc3cccs3)C(=O)N12 (centres undefined) | inactive |
| Cc1noc(C)c1-c1ccc2ncnc(NCc3ccc(F)c(F)c3)c2c1 | inactive |
| COc1cccc(NC(=O)Nc2ccc3c(c2)N(C)C(=O)c2ccccc2S3)c1 | inactive |
| COc1cccc(C2c3c(ncn(-c4cccc(Br)c4)c3=N)Oc3ccc4ccccc4c32)c1 (centres undefined) | inactive |
| O=c1ccc2c(-c3ccccc3S(=O)(=O)O)c3ccc(O)c(O)c3oc-2c1O | 13 µM (active) |
| Cc1cccc(C)c1-n1c(C)cc(/C=C2\C(=O)NN(c3ccccc3)C2=O)c1C | 20.6 µM (active) |
| NS(=O)(=O)c1ccc(-c2ccc(/C=C3\SC(=O)NC3=O)o2)cc1 | 11.6 µM (active) |
| COc1ccc(-c2nnc(SCC(=O)Nc3ccccc3C)o2)cc1OC | inactive |
| O=C(NNC(=O)c1cccc(S(=O)(=O)Nc2ccc(Cl)cc2)c1)c1ccc(=O)[nH]c1 | inactive |
| COc1ccc(C2=NC(c3ccncc3)=Nc3ccc(Br)cc3N2)cc1 | inactive |
| OCCNc1ncnc2oc(-c3ccco3)c(-c3ccco3)c12 | inactive |
| CCN1CCN(CCCNC(=O)c2ccc3c(c2)sc2nc(-c4ccc(OC)cc4)cn23)CC1 | inactive |
| CC(=O)N1CCCc2ccc(NS(=O)(=O)c3ccc(F)cc3F)cc21 | inactive |
| CCc1ccc(NC(=O)Cn2c(=O)n(CCC(=O)NCc3ccc4c(c3)OCO4)c(=O)c3ccccc32)cc1 | inactive |
| Cc1ccc(Nc2c(-c3ccc(N(C)C)cc3)nc3nc[nH]n23)cc1 | inactive |
| CCOc1ccc(N=Cc2c(O)n(-c3cccc(C)n3)c(=O)c3ccccc23)cc1 | 18.4 µM (active) |
| CNC(=O)CN1C(=O)c2cccnc2Sc2ccccc21 | inactive |
| COc1ccc(-c2ccc3ncnc(NCc4cccs4)c3c2)cc1OC | inactive |
| CN(C)c1ccc(C(=O)NCC(=O)OC(C(=O)Nc2cc(C(F)(F)F)ccc2Cl)c2ccccc2)cc1 (centres undefined) | inactive |
| COC(=O)c1ccccc1NC(=O)c1ccc(C#N)cc1 | inactive |
| COc1cc(C(CCN2CCN(c3ccccc3)CC2)c2c(OC)cc(OC)c3ccc(=O)oc23)cc(OC)c1OC (centres undefined) | inactive |
| C/C(=N/NC(=O)CSc1ccccn1)c1ccc([N+](=O)[O-])cc1 | inactive |
| COc1ccc(CN2CCC(=O)c3ccccc3S2(=O)=O)cc1 | inactive |
| CCCN1CCC(=O)N(C(CSc2ccc(OC)cc2)Cc2ccccc2)CC1 (centres undefined) | inactive |

| SMILES | Potency |
| --- | --- |
| CC1CCCCN1CC(=O)N1CCCc2c1c(=O)oc1ccc(OCc3ccccc3)cc21 (centres undefined) | inactive |
| COc1cccc(C2CC(c3ccccc3)=NN2S(=O)(=O)c2ccccc2)c1OC (centres undefined) | inactive |
| COc1ccc(C(=O)N(Cc2ccccc2)Cc2ccc(OC)c(COc3ccc(NC(C)=O)cc3)c2)c(O)c1 | inactive |
| O=S(=O)(c1cccc(C(F)(F)F)c1)N1CCN(c2nc(-c3cccs3)nc3ccccc23)CC1 | inactive |
| CCN1/C(=C/C(=S)Nc2ccccc2)Sc2ccccc21 | 16.4 µM (active) |
| Cc1ccc(C)c(CN2C(=O)c3ccccc3S(=O)c3ccc(C(=O)N4CCOCC4)cc32)c1 (centres undefined) | inactive |
| Cc1cc(Nc2cc(N3CCN(C)CC3)nc(Sc3ccc(NC(=O)C4CC4)cc3)n2)n[nH]1 | inactive |
| CC(C)c1ccc(NC(=O)Cn2c3ncccc3c(=O)n2-c2ccccc2)cc1 | inactive |
| CCCn1c2ccccc2c2cnn(CC(=O)N3CCCC(C(=O)OCC)C3)c(=O)c21 (centres undefined) | inactive |
| N#CN1CCC(NC(=O)c2ccc(F)cc2)CC1 | inactive |
| O=C(NCc1nnc(C(=O)Nc2ccc(C(F)(F)F)cc2Cl)o1)c1ccccc1 | inactive |
| CCOc1ccc(Br)cc1CSC(=N)N | 20.6 µM (active) |
| COc1ccc(C2Nc3cccc(OC)c3C(=O)N2Cc2ccccc2)cc1COc1ccc(NC(C)=O)cc1 (centres undefined) | inactive |
| COCC(C)NCc1cc(Br)ccc1OC (centres undefined) | inactive |
| CN1CCOc2cc(S(=O)(=O)N3CCN(S(=O)(=O)c4c(F)cccc4F)CC3)cnc21 | inactive |
| C/C(=N\NC(=O)Cc1ccc(Cl)cc1)c1ccccn1 | 2.31 µM (active) |
| COc1ccc(N2CCN(S(=O)(=O)c3ccc4c(c3)CC(=O)N4)CC2)cc1 | inactive |
| CCOc1cc(-c2nnc(SCC(=O)NC3CCCC3)nc2-c2ccc(OC)c(OCC)c2)ccc1OC | inactive |
| O=C1Nc2ccc(Br)cc2/C1=N/N=C/C1=C(N2CCOCC2)C(=C\c2ccccc2)/CC1 | 18.4 µM (active) |
| Cc1c(N=Nc2ccc(N(C)C)cc2)c(=O)n(-c2ccccc2)n1C | 18.4 µM (active) |
| COc1ccc(C2Nc3ccccc3C(=O)N2Cc2ccc(Cl)cc2)cc1COc1ccc(NC(C)=O)cc1 (centres undefined) | inactive |
| CCO/C=C1\C(=O)N(c2ccc(OCC)cc2)C(=O)c2ccccc21 | inactive |
